Screens deposited in PubChem BioAssay by several laboratories.
Only some compounds are listed: those with a hit (about 2.5% of all), similar ones and a draw of the others.
ATG4B inh = ATG4B (human) cysteine protease inhibition. Q9Y4P1. ATG4B cleavage of LC3-PLA2, NBD-HPC fluorescence, 1 h. inhibition, % at 8.33 µM. AID 504462. 340,000 compounds, 0.51% hits; in the data active means inhibition above about 40%
Target sequence (Q9Y4P1 whole entry, looked up): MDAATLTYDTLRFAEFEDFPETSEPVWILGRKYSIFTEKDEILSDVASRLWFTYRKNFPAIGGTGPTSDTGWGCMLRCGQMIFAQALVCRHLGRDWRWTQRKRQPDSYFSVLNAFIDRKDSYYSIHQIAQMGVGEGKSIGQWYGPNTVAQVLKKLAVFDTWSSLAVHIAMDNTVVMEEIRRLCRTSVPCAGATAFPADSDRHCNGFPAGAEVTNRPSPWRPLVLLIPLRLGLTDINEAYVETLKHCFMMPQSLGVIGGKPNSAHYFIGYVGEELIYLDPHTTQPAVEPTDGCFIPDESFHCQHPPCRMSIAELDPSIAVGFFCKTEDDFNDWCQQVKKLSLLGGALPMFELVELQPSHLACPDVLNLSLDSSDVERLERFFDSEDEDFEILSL
Efflux pump mplx = inhibitors of Candida antifungal efflux pumps expressed in yeast | S. cerevisiae Candida pump triplex, Nile Red efflux | inhibition, % at 10 µM | 330,000 compounds, 0.44% hits | AID 485275;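 active means plate passing quality check with inhibition over a set limit, or well fluorescence over plate mean plus 4 SD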;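 further: Nile Red retained in pooled yeast measured as flow cytometry median fluorescence; higher means more Nile Red kept so more efflux inhibition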
AI-2 QS mod = modulates the Vibrio harveyi AI-2 quorum sensing system | activity change, % at 7.5 µM | 300,000 compounds, 0.4% hits | AID 2094 | Vibrio harveyi JMH597 AI-2 luminescence/OD600 ratio, 9 h; stronger effect = lower value; strain lacks LuxN and CqsS sensors; 0 = neutral-control median; in the data active means activity change below about -75%, passing the limit was not always enough;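 further: luminescence divided by OD600 gain over 9 h not by final OD600 alone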
Mot1-301 SUMO = inhibitors of SUMOylation pathway: yeast Mot1-301 growth rescue; growth rescue, % at 18.8 µM; AID 2716; 320,000 compounds, 1% hits; S. cerevisiae Mot1-301 growth rescue, ATP luminescence, 38.5C; percent above DMSO median, 100 means doubled;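 active means every valid replicate shows activation above 250% relative to neutral control wells; inactive means the rest, any valid replicate at or below 250%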
V-ATPase pHluor = regulators of yeast V-ATPase proton transport | 350,000 compounds, 0.37% hits | AID 504577 | response, % at 10 µM | S. cerevisiae, pHLuorin cytosolic pH fluorescence; in the data active means response mostly above about 7.3%, no sharp cut-off; inactive means mostly below about 5.4%; further: actives read high
Cmpd fluor yeast = flagged as fluorescent in efflux inhibitor counter-screen | shares compounds with Efflux pump mplx | S. cerevisiae AD/pABC3, compound fluorescence, flow cytometry | fluorescence ratio to DMSO, % at 10 µM | 1,700 compounds, 4% hits | AID 588517;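 active means fluorescence ratio to DMSO above its plate's cutoff, the plate mean ratio plus 5 SD, cut at about 210% in these data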;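 further: unstained yeast with no Nile Red so the signal is compound autofluorescence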
Mdr1 pump inh = Candida Mdr1 efflux pump inhibition. shares compounds with Efflux pump mplx. S. cerevisiae AD/CaMDR1, Nile Red efflux, flow cytometry. inhibition, % at 10 µM. 1,700 compounds, 1% hits. AID 588518; in the data active means inhibition above about 26%;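 further: higher means more Nile Red retained so more efflux inhibition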
CaCdr2 efflux inh = inhibitors of Candida albicans Cdr2 efflux pump; 1,700 compounds, 4% hits; Nile Red retention ratio vs DMSO, % at 10 µM; shares compounds with Efflux pump mplx; S. cerevisiae AD/CaCDR2, Nile Red retention, flow cytometry; AID 588520; in the data active means Nile Red retention ratio vs DMSO above about 190%;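 further: higher ratio means more blocking of Cdr2 efflux of the dye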
Cdr1 pump inh = Candida Cdr1 efflux pump inhibition; shares compounds with Efflux pump mplx; S. cerevisiae AD/CaCDR1, Nile Red efflux, flow cytometry; inhibition, % at 10 µM; 1,700 compounds, 1% hits;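 active means inhibition above the screen-wide mean plus twice its standard deviation, cut at about 32% in these data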
ATG4B conf = confirmation of human ATG4B inhibitors; inhibition, % at 8.33 µM; shares compounds with ATG4B inh; 320 compounds, 92% hits; AID 504757; ATG4B protease fluorescent substrate cleavage assay; in the data active means inhibition above about 39%
PLA2 counter = PLA2 (human) inhibition in ATG4B counter-screen | purified PLA2, NBD-C6-HPC fluorescence, 45 min | shares compounds with ATG4B inh | 1,600 compounds, 66% hits | inhibition, % at 8.33 µM; in the data active means inhibition above about 50%
Target sequence (P04054 whole entry, looked up): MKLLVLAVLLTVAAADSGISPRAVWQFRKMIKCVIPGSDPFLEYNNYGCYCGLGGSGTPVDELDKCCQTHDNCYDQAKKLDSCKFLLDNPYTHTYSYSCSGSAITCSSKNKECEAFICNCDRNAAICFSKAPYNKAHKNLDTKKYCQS
V-ATPase pH SP = yeast V-ATPase proton transport regulation. AID 602197. 980 compounds, 2% hits. shares compounds with V-ATPase pHluor. S. cerevisiae pHLuorin cytosolic pH. response, % at 10 µM; in the data active means response above about 24%
Hits are given with their value; - = inactive; . = no result shown.

SMILES	ATG4B inh	Efflux pump mplx	AI-2 QS mod	Mot1-301 SUMO	V-ATPase pHluor	PLA2 counter	others
Cc1ccccc1/C=N/Nc1ccnc2cc(Cl)ccc12	48.5	-	-	-	-	-	ATG4B conf=64.9
CN(c1ccc([N+](=O)[O-])cc1/C=N/NC(=O)COc1ccccc1)C1CCCCC1	-	-	-	-	-	.
CCOC(=O)c1oc2ccc(Br)cc2c1CSc1nnc(C)s1	64.5	-	-	-	-	67.3
COc1ccc(OC)c(NC(=O)COC(=O)[C@H](Cc2ccccc2)NC(=O)c2ccco2)c1	-	-	.	-	-	.
c1ccc(CSc2nnc(-c3ccco3)n2Cc2ccco2)cc1	-	-	-	-	-	.
Cc1cccc(C(=O)OCC(=O)NCCCc2ccccc2)c1	-	-	-	-	-	.
Cc1ccc(S(=O)(=O)N(Cc2ccccc2)Cc2ccco2)cc1	44.3	-	-	-	-	55.9
CCCCCCCCCCCCCCCC[N+](C)(C)CCN(Cc1ccc(OC)cc1)c1ncccn1	67	2.4	.	-	-	61	Cmpd fluor yeast=-;Mdr1 pump inh=-;CaCdr2 efflux inh=-;Cdr1 pump inh=-
CCNc1nc(CSc2ccccc2)nc2sc(C)c(C)c12	45	-	-	-	-	-	ATG4B conf=61
Cc1ccc(/C=N/Nc2ccnc3cc(Cl)ccc23)c(C)c1	46.3	-	-	-	-	-
O=C(O)/C(=C\c1cn(-c2ccccc2)nc1-c1cccnc1)NC(=O)c1ccccc1	-	-	-	-	-	.
Cc1ccc(S(=O)(=O)N2CCCCC2)cc1C(=O)Nc1ccc(N2CCOCC2)cc1	-	-	-	-	-	.
CCN1CCN(Cc2ccc(NC(=O)c3ccc(C)c(NC(=O)c4nccnc4N)c3)cc2C(F)(F)F)CC1	-	-	-	-	-	.
O=C(CSc1nc2ccccc2c(=O)n1-c1ccccc1)N/N=C/C=C/c1ccccc1[N+](=O)[O-]	-	-	-	-	-	.
CCN(CC(=O)NCc1cccs1)C(=O)COc1ccc(C(C)=O)cc1	-	-	.	-	-	.
O=C(C[C@H]1C/C=C\CCC(=O)OC[C@H]2CCCN2C1=O)NCCO	-	-	.	-	-	.
COc1ccc(NC(=O)COc2nsnc2N2CCCCC2)cc1	-	9.0	-	-	-	.	Cmpd fluor yeast=-;Mdr1 pump inh=-;CaCdr2 efflux inh=-;Cdr1 pump inh=-
CCCOc1ccc(C2=NNC(c3cccs3)=Nc3ccc(OC)cc32)cc1	49	-	-	-	-	77
Cc1cccc(NC(=S)NC2CC3CCCC(C2)N3Cc2cccs2)c1C (configuration not stated)	48.9	-	-	-	-	58.8
O=C1NC(=S)S/C1=C\c1ccc(SCc2ccccc2)o1	40	4.5	.	-	-	56	Cmpd fluor yeast=-;Mdr1 pump inh=-;CaCdr2 efflux inh=187;Cdr1 pump inh=-
Cc1cccc(C)c1NS(=O)(=O)c1cc2c3c(c1)CC(=O)N3CCC2	-	-	-	-	-	.
COC(=O)NNC(=O)COc1cc(C)c(Br)cc1C(C)C	41	-	-	-	-	-
CC(C)NC(=O)NC(=O)CSc1nnc(COc2ccccc2F)n1C(C)C1CC2CCC1C2 (configuration not stated)	42.2	-	-	.	-	-
Cc1nn(Cc2c(F)c(F)c(F)c(F)c2F)c(C)c1NC(=O)c1ccc(COc2ccc(F)cc2)o1	67	-	-	-	-	68
CCOC(=O)Cn1c(=O)c(-c2ccccc2N)nc2ccccc21	-	-	-	-	-	.	V-ATPase pH SP=-
SMILES	ATG4B inh	Efflux pump mplx	AI-2 QS mod	Mot1-301 SUMO	V-ATPase pHluor	PLA2 counter	others
O=C(O)CC/C(=C\c1cccc(NC(=O)c2ccccc2Cl)c1)c1nc2ccccc2s1	43	-	-	-	-	62
CCOC(=O)c1[nH]c(=O)c2ccccc2c1O	-	-	-	-	-	.	V-ATPase pH SP=-
Cc1ccc2c(c1)nnn2C1CCN(S(=O)(=O)c2ccc(C(=O)N3CC(C)CC(C)C3)cc2)CC1 (configuration not stated)	59	-	-	-	-	73
COc1cc([N+](=O)[O-])cc(/C=C2/SC(=S)N(Cc3ccccc3)C2=O)c1O	49.5	3.0	-	-	-	75.4
Cc1csc(NC(=O)c2cc3c(C)nn(Cc4ccccc4Cl)c3s2)n1	66	-	-	-	-	58
CN1CCS/C1=C/C=C1/SC(=S)N(Cc2ccccc2)C1=O	82.0	-	-	-	-	80.3
COCCn1c(C)cc(C(=O)CN2CCCCC2)c1C	-	-	-	-	-	.
S=c1[nH]nc(CSCc2ccccc2Cl)n1C1CCCCC1	55	.	-	.	-	63
CCc1ccc2c(c1)C(c1ccncc1)=NNC(c1ccccc1)=N2	48	-	-	-	-	59
O=C(CSc1ccc(Cl)cc1)N1N=CCC1c1ccccc1 (configuration not stated)	-	-	-	-	-	.
CCOc1ccc(-n2nnnc2SCC(=O)c2ccccc2)cc1	41	-	-	.	.	51
COc1cccc(NC(=O)CN(C)S(=O)(=O)c2ccc3c(c2)NC(=O)CS3)c1	-	-	-	-	-	.	V-ATPase pH SP=-
Cc1cccc(NC(=O)c2ccc(NC(C)c3ccccc3)c([N+](=O)[O-])c2)n1 (configuration not stated)	-	-	-	-	-	.
Cc1ccc(C)c(N2CCN(C(=O)CCn3c(=S)[nH]c4cc5c(cc4c3=O)OCO5)CC2)c1	51.5	-	-	-	-	50.4
c1coc(Cn2c(SCc3nc4ccccc4[nH]3)nnc2-c2cccs2)c1	-	-	-	-	-	.
Cn1c(=O)c(-c2cc(Br)ccc2N)nc2ccccc21	-	-	-	-	-	.	V-ATPase pH SP=-
Nc1c(N2CCN(c3ccccc3)CC2)c2ccccc2oc1=O	42.9	-	.	-	-	-	ATG4B conf=78.5
CC(=O)c1ccccc1NC(=O)COc1ccc(N(C)S(=O)(=O)c2ccc(C)c(C)c2)cc1	84.9	-	.	-	-	-
O=C(COC(=O)c1c(Cl)cccc1Cl)NCC1CCCO1 (configuration not stated)	-	9.0	-	-	12	.	Cmpd fluor yeast=-;Mdr1 pump inh=-;CaCdr2 efflux inh=-;Cdr1 pump inh=-;V-ATPase pH SP=-
COc1ccc(OCc2cc(C(=O)NCC(C)Oc3cccnc3)no2)c(Cl)c1 (configuration not stated)	-	-	-	-	-	.
COc1ccc(C(C(=O)NC(C)(C)C)N(Cc2ccco2)C(=O)CCC(=O)Nc2cc(C)on2)cc1 (configuration not stated)	-	-	-	-	-	.	Cmpd fluor yeast=-;Mdr1 pump inh=-;CaCdr2 efflux inh=-;Cdr1 pump inh=-
